This is a sample that favours compounds with a hit; in the whole collection about 4.7% have one here.
NTMT1 inh: NTMT1 methyltransferase inhibition; AID 1645870; Potency, µM (doses to about 114 µM), without a hit: top-dose activity change, negative = inhibition, most hits filed as inhibitors; 59,000 tested, 2.5% active; NTMT1 MTase-Glo SAH luminescence, purified enzyme;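 further: potency means the concentration at half of the fitted maximal effect; plate controls were DMSO vehicle for no effect and no enzyme for full effect; nearly all actives have a fitted effect of over 65% in size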
HTT promoter inh: inhibits huntingtin promoter activity. HEK293 HTT promoter firefly luciferase reporter, 24 h. Potency, µM (top dose mostly 57.5 µM), for inactives: top-dose activity change, negative = inhibition, hits mostly inhibitors. 48,000 tested, 0.93% active. AID 1508623; further: potency means the concentration at half of the fitted maximal effect; nearly all actives have a fitted effect of over 50% in size
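Luminescence was read after Dual-Glo reagent and a 10 min room-temperature incubation. Values were normalized to vehicle (0% activity) and zero RLU (-100% activity). Reporter HEK293 cells had been exposed to compounds (up to 57.5 uM final) for 24 h.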
FH mod: Identification of activators of human fumarate hydratase by quantitative high-throughput screening. Fumarate hydratase, mitochondrial (Homo sapiens), P07954. FH coupled MDH/diaphorase resazurin fluorescence, 15 min. Potency, µM (top dose mostly 79.9 µM), for inactives: top-dose activity change, negative = inhibition, most hits filed as inhibitors. 54,000 tested, 0.22% active. AID 1347055, 2019; further: potency means the concentration at half of the fitted maximal effect; on the % scale 0 is the no-effect control and ±100 the full control effect; the screen sought activators but most active calls are inhibition curves; nearly all actives have a fitted effect of over 45% in size
Target sequence (P07954 whole entry, looked up): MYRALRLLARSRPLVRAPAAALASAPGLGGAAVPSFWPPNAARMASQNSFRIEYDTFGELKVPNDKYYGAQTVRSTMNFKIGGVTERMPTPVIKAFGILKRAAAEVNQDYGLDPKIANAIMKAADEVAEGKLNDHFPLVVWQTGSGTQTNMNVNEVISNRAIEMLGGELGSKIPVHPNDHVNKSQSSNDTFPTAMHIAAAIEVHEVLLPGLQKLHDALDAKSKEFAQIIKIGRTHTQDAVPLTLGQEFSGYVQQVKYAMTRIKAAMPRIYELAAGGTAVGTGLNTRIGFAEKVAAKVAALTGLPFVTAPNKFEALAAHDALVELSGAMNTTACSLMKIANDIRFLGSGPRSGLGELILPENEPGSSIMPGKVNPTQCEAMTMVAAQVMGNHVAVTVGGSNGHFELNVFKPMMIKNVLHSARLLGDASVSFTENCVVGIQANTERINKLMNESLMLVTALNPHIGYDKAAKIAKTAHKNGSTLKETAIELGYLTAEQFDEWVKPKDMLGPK
GPR32 ag: agonists of human resolvin D1 receptor DRV1 (GPR32) | activation, % at 76.9 µM | O75388 | CHO-K1 GPR32 beta-arrestin PathHunter luminescence, 90 min; zero percent set by DMSO-only wells | AID 1346428 | 48,000 tested, 2.5% active;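 active means activation of at least 60% and not above a set upper limit, about 1 call in 100 departs from these limits; inconclusive means activation of 40% to 60%, or above that upper limit; inactive means activation under 40%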; further: 0% is about no effect
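Luminescent readout of beta-Gal complementation quantifies ligand-induced beta-arrestin association with GPR32 in CHO-K1 cells; 90 min compound incubation at 37 °C, detection 1 h at room temperature.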
HTT-AS act: HTT-AS promoter activation; HEK293 HTT-AS promoter firefly luciferase reporter, 24 h; response scale: percent change from vehicle, -100% = no light; Potency, µM (titrated, usually from 57.5 µM), for inactives: top-dose activity change, positive = activation, actives largely listed as activators; 48,000 tested, 0.24% active; AID 1508624; further: potency means the concentration at half of the fitted maximal effect; nearly all actives have a fitted effect of over 55% in size
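Luminescence was read after Dual-Glo reagent and a 10 min room-temperature incubation. Values were normalized to vehicle (0% activity) and zero RLU (-100% activity). Reporter HEK293 cells had been exposed to compounds (up to 57.5 uM final) for 24 h.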
* marks the source's active call; other numbers are inactive results; ? = inconclusive; . = not tested or not shown; ! = not active in a repeat; [ ] = another dose, or the depositor's remark. Unless noted, the call rests on the fitted dose curve; in most records, active means well fitted curve in the direction sought with a large enough effect; inconclusive means small, poorly fitted or top-dose-only effect, or another doubt; inactive means no such curve, though single readings can be large; an effect the other way counts as inactive or inconclusive.

SMILES	NTMT1 inh	HTT promoter inh	FH mod	GPR32 ag	HTT-AS act
Cc1ccc(C(CC(=O)NCC2(c3ccccc3)CCCC2)c2ccccc2)c(O)c1 (centres undefined)	.	.	.	63*	.
CNC1CCC(N(Cc2cccc(-c3ccncc3)c2)C(=O)c2sc3c(F)ccc(F)c3c2Cl)CC1 (centres undefined)	71µM*!	-15%	-4%	.	-16%
Cc1ccc(Cl)cc1N1CCN(C(=O)CCS(=O)(=O)c2ccc3c(c2)oc(=O)n3C)CC1	-12%	?	-20%	2	-31%
CCOC(=O)NNc1ccc(N(CC)CC(C)O)nn1 (centres undefined)	28µM*	13%	-8%[53.3 µM]	5	-2%
Cc1ccc(S(=O)(=O)Cc2nc(-c3ccc(C(=O)NCc4ccccc4)cc3)oc2C)cc1	5%	?	5%	77*	-38%
Cc1ccc(NC(=O)CSc2nc3ccccc3c3nc(CCc4c(C)n[nH]c4C)nn23)c(C)c1	-5%	-19%	3%	-20	0%
Cc1cccc(NC(=O)CSc2nc3ccccc3nc2N2CCCCC2)c1C	14%	-9%	-22%	-3	9%[11.5 µM]
Cc1c(NC(=O)c2ccc(OC(C)C)cc2)cccc1-c1nc2ncccc2o1	7%	2%	6%	89*	-2%
CCOc1ccc(CC(=O)NCCc2csc(-c3ccc(Cl)cc3)n2)cc1	13%	?	-1%	88*	-26%
CCOc1ccc(C2CC(=O)n3nc(-c4ccc(C)cc4)nc3S2)cc1OC (centres undefined)	8%	4%	-6%	74*	-3%
COc1ccccc1N1CCN(C(=O)c2oc3ccccc3c2N)CC1	.	.	.	71*	.
CC1=C(C(=O)Nc2ccccc2)C(c2ccccc2Cl)n2ncc(C(=O)Nc3cccc(C)c3)c2N1 (centres undefined)	-5%	-15%	-7%	-8	-16%
CCc1ccc(NC(=O)C(CC)n2c(=O)c(C(F)(F)F)nc3ccccc32)cc1 (centres undefined)	-4%	-9%	-1%	-7	5%
CCCCCn1c(=O)[nH]c2cc(C(=O)N3CCN(c4cccc(C)c4)C(C)C3)ccc2c1=O (centres undefined)	?	?	-8%	104*	-57%
COc1cc2ncnc(Nc3ccc(F)c(Cl)c3)c2cc1OCCCN1CCOCC1	13µM*!	?	-2%	77*	-32%
CN(C)S(=O)(=O)c1ccc2c(c1)N(CC(=O)N1CCN(c3ccccc3F)CC1)CCS2	6%	-17%	-6%	-7	-19%
CCc1ccccc1N1CC(c2nc3ccccc3n2CCOc2ccc(Cl)c(C)c2)CC1=O (centres undefined)	4%	?	?	77*	-70%
CCOc1ccc(-c2cc(CCCC(=O)NCCc3ccc(OCC)c(OCC)c3)no2)cc1	1%	?	1%	8	-80%
CC(CNS(=O)(=O)c1ccc2c(c1)CC(=O)N2C)c1ccccc1 (centres undefined)	-5%	-13%	-6%	-9	-8%
CCC(C)NC(=O)C1CCN(C(=O)c2cc3sccc3n2Cc2ccc(Cl)cc2)CC1 (centres undefined)	5%	8.9µM*	-16%	7	-54%
CC1(CCC(=O)O)C(=O)C=CC23CC4CC(OC4(C)C2O)C13 (centres undefined)	2%[29.8 µM]	.	0%[53.3 µM]	.	.
O=C(CSc1oc(-c2ccco2)nc1S(=O)(=O)c1ccc(Cl)cc1)c1ccc(Cl)cc1	79µM*	?	-19%	-9	-17%
O=C(NCc1cccnc1)C(=O)NCC(c1cccnc1)N1CCN(c2ccc(F)cc2)CC1 (centres undefined)	0%	?	-15%	5	-15%
COc1ccccc1OC(C)C(=O)Nc1cccc(-c2nc3ccccc3s2)c1 (centres undefined)	?	8%	?	-2	9%
COc1cc(C2c3c(-c4c(C)cc(C)cc4O)n[nH]c3C(=O)N2Cc2ccco2)cc(OC)c1OC (centres undefined)	14%	-33%	-8%	65*	-33%
SMILES	NTMT1 inh	HTT promoter inh	FH mod	GPR32 ag	HTT-AS act
COc1ccc(C(=O)N2c3ccccc3C(C)(c3ccc(Cl)cc3)CC2(C)C)cc1 (centres undefined)	1%	?	-13%	-31	-43%
CCOC(=O)CSc1nc2ccc(NC(=O)c3ccc(F)cc3)cc2s1	12%	1%	3%	40	-5%
O=C(COc1ccccc1)Nc1ccc2nc(SCCOc3ccccc3)sc2c1	1%	4%	-1%	-5	-1%
COc1ccc(-n2c(=O)c3ccc(C(=O)NCc4ccc(C)cc4)cc3n(CC(=O)Nc3ccc(C)cc3)c2=O)cc1	10%	-26%	12%	-3	-36%
COc1ccc(NS(=O)(=O)c2ccc(NS(=O)(=O)c3ccc4c(c3)OCCO4)cc2)cc1	-9%	-29%	-20%	68*	-29%
Cc1ccc(NC(=O)CSc2n[nH]c(-c3ccc(F)cc3)n2)cc1F	7%	-8%	-23%	67*	-20%
CCOC(=O)N1CCN(C(=O)c2ccc3c(c2)N(Cc2cc(C)ccc2C)C(=O)c2ccccc2S3=O)CC1 (centres undefined)	89µM*	?	-17%	-12	-43%
COc1ccccc1N1CCN(C(=O)Cn2ncc3ccsc3c2=O)CC1	10%	-4%	-30%	6	-5%
Cc1ccc(NC(=O)CCc2c(C)nc3c(-c4ccccc4)c(C)nn3c2C)c(C)c1	-4%	-11%	-6%	11	-11%
c1cc(Nc2cc(C3CC3)[nH]n2)nc(Nc2ccc3nc[nH]c3c2)n1	?	.	10%	.	.
Cc1ccc2c(=O)cc(C(=O)Nc3ccc(S(=O)(=O)Nc4ncccn4)cc3)oc2c1C	?	18%	-16%	67*	2%
CCn1c(SCc2ccc(F)cc2Cl)nnc1-c1nonc1NC(C)=O	3%	?	-21%	6	-22%
O=C(Nc1cc(Cl)cc(Cl)c1)c1cc(S(=O)(=O)N2CCc3ccccc3C2)ccc1F	3%	-28%	?	-22	-22%
COC(=O)c1cc2c(cc1NC(=O)c1cnn(-c3ccc(C)cc3)c1-n1cccc1)OCO2	.	.	.	-10	.
Cc1ccc(C)c(N2CCN(C(=O)C3CCCN(S(=O)(=O)c4ccc5c(c4)oc(=O)n5C)C3)CC2)c1 (centres undefined)	3%	?	-16%	19	-33%
CCCOc1cccc(C(=O)Nc2ccc(-c3nc4ccccc4o3)cc2)c1	6%	9%	-4%	108*	-15%
Cc1ccc(C(=O)Nc2cccc3cccnc23)cc1Cl	?	58%	-4%	-6	8.9µM*
Cc1ccc(C(=O)N2CCc3cc(CNC(=O)COc4ccccc4)ccc32)cc1	13%	12%	2%	-40	11%

Assay outcomes deposited in PubChem by National Center for Advancing Translational Sciences (NCATS).
